This is part of a sample that, as a whole, favours compounds with a hit. Of some 83,000 tested, about 20% had one in any assay.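 Step 1: grow cells in 96-well plates. Step 2: add test compound at a single concentration. Step 3: incubate 48 h. Step 4: record percent growth.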
Key:
Test in all cases: NCI-60 one-dose screen, 48 h (100 = growth as untreated, 0 = no growth, -100 = all killed)
Details in all cases: 10 µM unless noted; active = growth percent below 10; inactive = the rest
[1] = system: DU-145 prostate
[2] = system: K-562 leukemia
[3] = system: MALME-3M melanoma
[4] = system: MDA-MB-231 breast
[5] = system: RXF 393 renal
[6] = system: SF-268 CNS
[7] = system: SF-295 CNS
[8] = system: SF-539 CNS
[9] = system: UACC-257 melanoma
[10] = system: M14 melanoma

Measured: growth

O=C(O)CCCCCNC(=O)OCc1ccccc1
inactive: [1] 98% | [2] 124% | [3] 97.2% | [4] 102% | [5] 119% | [6] 100% | [7] 99.8% | [8] 97.5% | [9] 112% | [10] 92.7%

Cn1/c(=N\N=C\c2ccccc2OCCO)sc2ccccc21
inactive: [1] 109% | [2] 76.7% | [3] 80.2% | [4] 72.1% | [5] 102% | [6] 94.1% | [7] 94% | [8] 92.9% | [9] 121% | [10] 103%

CC(C)c1ccc(C(=O)OCCCl)cc1
inactive: [1] 117% | [2] 103% | [3] 89.9% | [4] 105% | [5] 41.8% | [6] 112% | [7] 83.8% | [8] 104% | [9] 95.3% | [10] 93.6%

CCOC(=O)C(C#N)=C1CCN(C)CC1
inactive: [1] 123% | [2] 116% | [3] 124% | [4] 119% | [5] 115% | [6] 102% | [7] 103% | [8] 105% | [9] 93.9% | [10] 105%
